Screens deposited in PubChem by several laboratories.
SMARCA2 act = SMARCA2 (BRM) function activators, primary screen, cell-based, luminescence, high throughput; MG213 cells, MMTV-luciferase reporter, dexamethasone, overnight; activation, % at 9.1 µM; 370,000 compounds, 1% hits; in the data active means activation above about 7.8%;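 further: 0% = vehicle wells and 100% = reference activator wells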
HSP90 refold inh = HSP90 inhibitors, primary screen, cell lysate, luminescence. Heat shock protein HSP 90 (rabbit reticulocyte lysate; luciferase refolding). Rabbit reticulocyte lysate, luciferase refolding luminescence, 3 h. inhibition, % at 5.6 µM. 290,000 compounds, 0.91% hits;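 active means inhibition above the screen-wide mean plus 3 SD, computed separately per campaign, cut at about 16% in these data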;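 further: 0% = DMSO wells and 100% = 60 µM geldanamycin wells; inhibitors lower the luminescence because luciferase stays unfolded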
PG9 binder = binders of HIV-1 gp120 antibody PG9, primary screen, biochemical, TR-FRET. HIV-1 gp120 / PG9 antibody interaction. 360,000 compounds, 0.43% hits. TR-FRET gp120-PG9 antibody binding. inhibition, % at 6.7 µM; in the data active means inhibition above about 8.5%
AI-2 QS modul = Vibrio harveyi AI-2 quorum sensing modulators, primary screen, JMH597 strain, luminescence/OD600 ratio. AID 2094, 2009. activity change, % at 7.5 µM. Vibrio harveyi JMH597 AI-2 luminescence/OD600 ratio, 9 h; hits give low values; strain lacks LuxN and CqsS sensors; 0 = neutral-control median. 300,000 compounds, 0.4% hits; in the data active means activity change below about -75%, passing the limit was not always enough;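 further: luminescence divided by OD600 gain over 9 h not by final OD600 alone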
HSF1 inhib = HSF1 inhibitors in luciferase reporter cells, primary screen, cell-based, NIH3T3, luminescence | AID 2098, 2009 | NIH3T3-HGL HSE-luciferase, MG132-induced, luminescence 8 h; hits give low values | activity change, negative = inhibition, % at 7.5 µM (by protocol) | 300,000 compounds, 0.77% hits;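 active means more than half of replicate wells show activity change below -50%, luminescence cut by over half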;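 further: luciferase reports HSF-1 transcriptional activity via heat shock element; 0% = median of DMSO wells and -100% = zero luminescence signal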
FXN GAA850 act = FXN promoter activators, primary screen, cell-based, luciferase luminescence, HEK293 lucGAA850 | AID 540364, 2011 | 360,000 compounds, 0.56% hits | HEK293 lucGAA850 FXN promoter luciferase reporter, 24 h; percent of 10 µM SAHA response | activation, % at 6 µM;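 active means activation above the average of all compounds screened plus 3 SD, cutoff fixed separately per campaign, cut at about 7.5% in these data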;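 further: 0% = DMSO wells and 100% = 10 µM SAHA wells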
SMARCA2 conf = SMARCA2 (BRM) function activators, confirmation, cell-based, luminescence, triplicate; shares compounds with SMARCA2 act; MG213 cells, MMTV-luciferase with dexamethasone, overnight; MG213 cells expressing E1A, Rb sequestered; DMSO wells 0%, reference activator 100%; activation, % at 9.1 µM; 3,500 compounds, 30% hits; AID 652260, 2013;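 active means activation above its plate's cutoff, the mean activation of tested wells plus 3 SD, cut at about 7.9% in these data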
VP16 Luc act = GAL4-VP16 luciferase reporter activation, counter-screen for SMARCA2 (BRM) activator project, cell-based, pG5luc, luminescence, high throughput; 3,500 compounds, 41% hits; shares compounds with SMARCA2 act; AID 686939, 2013; HEK293 GAL4-VP16 pG5luc reporter; scaled: DMSO wells 0%, SAHA wells 100%; activation, % at 9.1 µM;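 active means activation above the solvent-only control well mean plus 3 SD, averaged across control plates, cut at about 5.2% in these data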
Active calls of the source: *. Only some compounds are listed: those with a hit (about 3.4% of all), similar ones and a draw of the others.

Results for CCOC(=O)[C@@H]1CSCCS(=O)(=O)N1C(=O)[C@H](CCSC)NC(=O)OC(C)(C)C ?
SMARCA2 act: -2.3; PG9 binder: -0.3

Results for COc1cc(-c2nnc(-c3ccccc3)o2)cc(OC)c1OC ?
SMARCA2 act: -4.8; HSP90 refold inh: -0.3; PG9 binder: 0.7; AI-2 QS modul: 7.6; HSF1 inhib: 10.6; FXN GAA850 act: 1.1

Results for CN1C(=O)c2cc(NC(=O)C3CCOCC3)ccc2OC[C@@H]2O[C@@H](CC(=O)NCc3ccccc3F)CC[C@@H]21 ?
SMARCA2 act: 2.6

What do the screens show for `COc1ccccc1-c1noc(-c2cccs2)n1`?
SMARCA2 act: 2.4; HSP90 refold inh: -2.6; PG9 binder: 0.6; AI-2 QS modul: 19.3; HSF1 inhib: 6.0; FXN GAA850 act: 2.6

What do the screens show for `N#CCC[C@@H]1CC[C@]2(CCCN(Cc3ccccc3)C2)O1`?
SMARCA2 act: -0.2

What do the screens show for `COc1ccc(CCN2C(=O)C3C4C=CC(C4)C3C2=O)cc1OC` (configuration not stated)?
SMARCA2 act: 4.0; HSP90 refold inh: -1.3; PG9 binder: -1.7; AI-2 QS modul: 10.0; HSF1 inhib: -5.7; FXN GAA850 act: 0.8

How did COc1ccc(Cl)cc1C(=O)NNC(=O)c1cccs1 do in these assays?
SMARCA2 act: 12.3*; PG9 binder: -0.5; FXN GAA850 act: 4.4; SMARCA2 conf: 2.5; VP16 Luc act: 4.8

Results for C[C@@H]1O[C@@H](OC[C@H]2O[C@@H](Oc3c(-c4ccc(O)c(O)c4)oc4cc(O)cc(O)c4c3=O)[C@H](O)[C@@H](O)[C@@H]2O)[C@H](O)[C@H](O)[C@H]1O ?
SMARCA2 act: 8.2*; HSP90 refold inh: -2.8; PG9 binder: -3.8; AI-2 QS modul: -8.4; HSF1 inhib: -3.4; FXN GAA850 act: -0.5; SMARCA2 conf: 0.3; VP16 Luc act: 1.8

Results for O=C(N/N=C/C(Cl)=C/c1ccccc1)c1ccco1 ?
SMARCA2 act: 3.9; HSP90 refold inh: -0.5; PG9 binder: -4.0; AI-2 QS modul: 12.6; HSF1 inhib: 3.8; FXN GAA850 act: 6.0

Results for Cc1ccnc2nc(C(=O)Nc3nc4ccccc4s3)nn12 ?
SMARCA2 act: 10.9*; HSP90 refold inh: 7.1; PG9 binder: 0.7; AI-2 QS modul: 14.8; HSF1 inhib: 7.1; FXN GAA850 act: 1.6; SMARCA2 conf: 7.5; VP16 Luc act: 11.2*

What do the screens show for `CCCCNC(=O)NS(=O)(=O)c1ccc(NC(=O)CSc2nnc(-c3ccc(Cl)cc3)n2N)cc1`?
SMARCA2 act: -2.4

What do the screens show for `COc1ccc(C(=O)OCCc2ccc(O)cc2)cc1`?
SMARCA2 act: 9.2*; HSP90 refold inh: -0.5; PG9 binder: -0.9; AI-2 QS modul: -15.1; HSF1 inhib: 18.6; FXN GAA850 act: 1.6; SMARCA2 conf: 8.6*; VP16 Luc act: 11.6*

How did CC(=O)N/N=C\c1ccccc1OC/C=C/c1ccccc1 do in these assays?
SMARCA2 act: -3.1; HSP90 refold inh: 7.7; PG9 binder: 1.7; AI-2 QS modul: -8.9; HSF1 inhib: 1.5; FXN GAA850 act: 1.5

Results for COC(=O)C1=C(C)N(Cc2ccccc2C(F)(F)F)C(=NCc2ccc(OC)cc2)NC1c1ccc(C(F)(F)F)cc1 (configuration not stated) ?
SMARCA2 act: -5.4; PG9 binder: -1.7

Results for c1ccc(-c2nnc(SCc3ccncc3)o2)cc1 ?
SMARCA2 act: -0.6; PG9 binder: -0.9; FXN GAA850 act: 2.8

How did Cc1ccccc1NC(=O)c1sc(NC(=O)C2CC2)nc1C do in these assays?
SMARCA2 act: 8.4*; HSP90 refold inh: 4.1; PG9 binder: 0.1; AI-2 QS modul: -10.1; HSF1 inhib: 4.6; FXN GAA850 act: 0.1; SMARCA2 conf: 1.1; VP16 Luc act: 0.4

Results for O=C(COC(=O)c1cc[n+]([O-])cc1)Nc1ccccc1Cl ?
SMARCA2 act: 10.6*; HSP90 refold inh: -5.7; PG9 binder: -2.1; AI-2 QS modul: 17.6; HSF1 inhib: -7.8; FXN GAA850 act: 0.5; SMARCA2 conf: -1.4; VP16 Luc act: -0.7

How did O=C(COC(=O)CCS(=O)(=O)c1ccccc1)Nc1cc(S(=O)(=O)N2CCCCC2)ccc1Cl do in these assays?
SMARCA2 act: 8.8*; PG9 binder: -2.6; AI-2 QS modul: 16.2; HSF1 inhib: -1.0; FXN GAA850 act: -2.1; SMARCA2 conf: 3.4; VP16 Luc act: 0.4

What do the screens show for `COc1ccccc1NS(=O)(=O)c1cc(NC(=O)c2[nH]c(C)c(C(C)=O)c2C)ccc1N1CCOCC1`?
SMARCA2 act: 9.9*; HSP90 refold inh: 2.2; PG9 binder: 4.2; AI-2 QS modul: 15.9; HSF1 inhib: -0.1; FXN GAA850 act: -5.4; SMARCA2 conf: 10.5*; VP16 Luc act: 6.0*

What do the screens show for `COc1ccc2c(-c3ccccc3)cc(SCC(=O)N(C)C)nc2c1`?
SMARCA2 act: -0.4; HSP90 refold inh: 4.8; PG9 binder: -1.6; AI-2 QS modul: 7.1; HSF1 inhib: 5.7; FXN GAA850 act: 0.3

What do the screens show for `COC(=O)c1c(-c2cccnc2)csc1NC(=O)c1ccc2c(c1)OCO2`?
SMARCA2 act: 9.4*; HSP90 refold inh: 2.8; PG9 binder: -21.9; AI-2 QS modul: -9.3; HSF1 inhib: -4.5; FXN GAA850 act: 6.4; SMARCA2 conf: 7.1; VP16 Luc act: 15.3*

How did COc1ccc(-c2cnc3c(NC=O)cc(-c4cc(OC)c(OC)c(OC)c4)cn23)cc1OC do in these assays?
SMARCA2 act: 15.3*; PG9 binder: -1.8; FXN GAA850 act: -0.5; SMARCA2 conf: 23.9*; VP16 Luc act: 9.4*
